Pf apPOL inh = Pf-apPOL DNA polymerase inhibition. Recombinant Pf-apPOL, molecular beacon fluorescence, 1.5 h. AID 1794808. inhibition, % at 10 µM. hit rate 0.25% among 210,000
mHTT CaM bind = disrupts binding of mutant huntingtin to calmodulin. P42858. AlphaScreen His-mHTT/GST-CaM binding, luminescence. inhibition, % at 15 µM. hit rate 3.6% among 190,000. AID 1671202;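 note: 0% = both proteins with DMSO and 100% = one protein alone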
* hit, by the source's call; . = no result given. Shown is part of a subset that was picked to be rich in hits. Cut-off read from the data, not from the text of the source: active = inhibition above about 50%; inactive = the rest.

SMILES | Pf apPOL inh | mHTT CaM bind
COc1ccc(C2=COC3(CCCN(C(=O)c4ccc(F)cc4)C3)C2)cc1 (stereo not given) | -9 | -4
CCn1ccc2oc(C)c(C(=O)NCC3CCCO3)c2c1=O (stereo not given) | 0 | -4
O=C(Nc1nc(-c2ccccn2)cs1)c1ccc(Oc2ccccc2)cc1 | -5 | 94*
CCc1ccccc1NC(=O)N1CCc2cn(CCOC)c3cccc(c23)C1 | -4 | 14
O=C(NCC1CCCO1)c1ccc(CSc2ccccc2)cc1 (stereo not given) | -13 | -6
O=C(CN1CCC2(CC1)N=C(c1ccccc1)C(=O)N2)Nc1cccc(C(F)(F)F)c1 | -6 | 96*
COc1ccccc1OCCOc1ccccc1[N+](=O)[O-] | 11 | -13
CCc1cc(C2CCCN2C(=O)c2ccccc2OC)on1 (stereo not given) | -3 | -3
COc1cccc(Nc2ccc3noc4c3c2C(=O)c2ccccc2-4)c1 | -23 | 58*
CCC(C)NC(=O)CN1CCN(C(=O)Nc2ccc(F)cc2)CC1=O (stereo not given) | -6 | -10
C=C1CCN([C@@H](CC(C)C)C(=O)O)S(=O)(=O)c2ccccc21 | 2 | 4
Cc1c(Cc2ccccc2)[nH]c2ccccc12 | 1 | 100*
Cc1ccc(Cc2c(C)nc3c(C(=O)NCCC(C)C)c[nH]n3c2=O)cc1 | -8 | 14
CCC(=O)N1CCN(c2nc3c(s2)CC(C(=O)NCCOC)CC3)CC1 (stereo not given) | 0 | 13
O=[N+]([O-])c1ccccc1-c1ccc(/C=C/c2ccncc2)o1 | 6 | 69*
CCOC(=O)C1CCN(S(=O)(=O)c2ccc3[nH]c4c(c3c2)CCCCC4)CC1 | -5 | 71*
Cc1ccccc1C(=O)N1CCc2c(c(C(=O)NCc3ccccc3)nn2C)C1 | -16 | 11
Cc1ccc(CN2C(=O)C(=O)c3cc(Cl)ccc32)cc1 | -7 | 62*
COc1cccc(NC(=O)N2CC3CCCN3c3ccccc32)c1 (stereo not given) | -3 | 73*
CC(=O)Nc1cccc(-c2csc(Nc3ccc(C(=O)O)cc3)n2)c1 | -10 | 9
CCN1C(=O)C(=Cc2ccc(O)c(OC)c2)SC1=S | -26 | 39
Cc1cc(OCC(=O)NN)cc(C)c1Cl | 0 | 0
Cn1ccnc1N1CCN(CC(=O)NCCc2ccccc2)CC1 | -8 | -6
Cn1cnnc1C1CCN(C(=O)c2ccsc2)CC1 | 3 | -10
O=C(Nc1cc([N+](=O)[O-])ccc1C(=O)Nc1cccnc1)c1ccccc1 | -1 | 4
SMILES | Pf apPOL inh | mHTT CaM bind
COc1ccc(NC(=O)NC(c2ccccc2)c2ccccc2)cc1N1CCCC1=O | 3 | 55*
O=[N+]([O-])c1ccc(NCCNS(=O)(=O)Cc2ccccc2)c(Cl)c1 | -14 | 17
CC(C)(C)NC(=O)N1CCC(CNC(=O)c2cc(Cl)ccc2Cl)CC1 | -6 | -5
CCC1Oc2ccc(NC(=O)C(C)C)cc2CN(Cc2ccccc2F)C1=O (stereo not given) | -2 | 0
CCC(SC1=Nc2ccccc2C2=NC(Cc3ccccc3)C(=O)N12)C(=O)NCCCOC (stereo not given) | -1 | -3
CCCC1c2cccn2CCN1C(=O)NC1(CC(=O)OCC)CCCCC1 (stereo not given) | -5 | 28
COc1ccc(NC(=O)Nc2cccc(C)n2)cc1 | 4 | -6
O=C(NC=Nc1cc([N+](=O)[O-])c(-c2ccncc2)n1-c1ccccc1)c1cccc(O)c1 | 4 | 64*
N=C1S/C(=C\c2ccc(-c3cccc(C(=O)O)c3)o2)C(=O)N1c1nonc1N | -1 | 47
COc1ccc(-c2ccccc2)cc1NCc1cccs1 | 1 | 55*
O=C(NCc1ccc(C(F)(F)F)cc1)c1c[nH]c2ncccc12 | -7 | -8
COc1cc(O)c(C(CCN2CCCC2)c2ccc(N(C)C)cc2)c(OC)c1 (stereo not given) | -4 | 60*
COCCNC(=O)C1CCN(Cc2cc3ccccc3n2Cc2cccc(C)c2)CC1 | 5 | 60*
C[C@H](c1ccccc1)N1C[C@H](COCc2ccccc2)Oc2cc(N3CCC[C@@H]3CO)ccc2S1(=O)=O | -10 | 30
CCC(C)c1ccc(O)c(C=NNc2ccccc2)c1 (stereo not given) | -6 | .
O=[N+]([O-])c1ccc(-c2noc(Cc3ccccc3)n2)cc1 | 2 | 16
O=C(NCc1cccnc1)c1nc(-c2ccc(Cl)cc2)n2c1CCCCC2 | 0 | 21
O=C1[C@H](Cc2ccccc2)NC/C=C\C[C@@H](c2ccco2)N1Cc1ccccc1 | -2 | 43
FC(F)(F)c1cccc(-c2nnc(-c3ccc(Oc4cc(Cl)cc(Cl)c4)o3)o2)c1 | 0 | .
COc1cc(/C=C2/C(=O)N(c3ccc(C)cc3)N=C2C)c([N+](=O)[O-])cc1OC | -7 | 49
Oc1ccc(Nc2nc(-c3ccc(Cl)c(Cl)c3)cs2)cc1 | -4 | 98*

Assay outcomes (PubChem BioAssay)
